Assay results published in PubChem BioAssay (Tox21).
Records with an inconclusive call do not appear. Calls of active or inactive are those of the source. Unless noted, calls follow the shape of the dose curve; as a rule, active = well fitted curve in the direction sought with a large enough effect in the repeat runs; inconclusive = weak or mixed curves; inactive = no such curve, though single readings can be large; an effect the other way counts as inactive or inconclusive.

Assays:
[1] = qHTS assay to identify small molecule agonists of the androgen receptor (AR) signaling pathway in the presence of an antagonist - cell viability counter screen (AID 1259379);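 also: MDA-kb2 human breast cancer cells carrying an MMTV luciferase reporter; series mostly up to about 92 µM; nearly all actives have a fitted effect of over 25% in size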
Outline: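 Cytotoxicity is assessed by CellTiter-Fluor in MDA-kb2 cells carrying an MMTV-driven luciferase reporter. Cells receive 3.0uM nilutamide plus compounds at 15 concentrations and incubate 16 hr at 37C without CO2 before fluorescence reading.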

[2] = qHTS assay to identify small molecule antagonists of the estrogen receptor beta (ER-beta) signaling pathway - cell viability counter screen (AID 1259382);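 also: HEK293T cells carrying ER-beta-UAS-bla reporter stimulated with estradiol; series mostly up to about 92 µM; nearly all actives have a fitted effect of over 55% in size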
Outline: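 Cytotoxicity counter screen multiplexed with the beta-lactamase antagonist assay: GripTite HEK293T ER-beta-bla cells were treated 16 hr with test chemicals in the presence of 1nM 17-beta-estradiol, and viability was measured by CellTiter-Glo.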

[3] = qHTS assay to identify small molecule agonists or antagonists of the thyroid stimulating hormone receptor (TSHR) signaling pathway - wild type cell line counter screen (AID 1259384; calls by dose curve)
Outline: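 Wild-type Hek293 cells, 800/well, 18 h at 37C, then compound with Ro20-1724 for 30 min RT. cAMP by HTRF (cAMP-d2/anti-cAMP cryptate), 1 h RT, fluorescence read. 15 concentrations, triplicates.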

[4] = biological target: Thyrotropin receptor (Homo sapiens) (UniProt P16473); experiment: qHTS assay to identify small molecule antagonists of the thyroid stimulating hormone receptor (TSHR) signaling pathway (AID 1259385; calls by dose curve; also: nearly all actives have a fitted effect of over 20% in size)
Outline: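 TSHR-HEK293 cells (800/well) plated 18 h, then compounds with Ro20-1724 and TSH at 1.5 ng/mL final, 30 min at room temperature. cAMP quantified by HTRF (cAMP-d2/anti-cAMP-cryptate, 1 h); 15 concentrations in triplicate.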

[5] = qHTS assay to identify small molecule agonists of the estrogen receptor alpha (ER-alpha) signaling pathway in the presence of an antagonist - cell viability counter screen (AID 1259386);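 also: series mostly up to about 92 µM; cells exposed to compounds for 22 h at 37 °C before the viability read; nearly all actives have a fitted effect of over 30% in size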
Outline: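 Cytotoxicity was measured in parallel with the ERE-luciferase agonist screen, in the same wells. The cells were VM7Luc4E2, which endogenously express ER-alpha, and treatment was with compounds plus 10.0nM ICI-182,780 for 22hr.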

[6] = biological target: Progesterone receptor (Homo sapiens) (UniProt P06401); experiment: qHTS assay to identify small molecule agonists of the progesterone receptor (PR) signaling pathway (AID 1346784; calls by dose curve; also: nearly all actives have a fitted effect of over 30% in size)
Outline: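 Agonist qHTS: compounds pinned onto 3,000 PR-UAS-bla HEK 293T cells per well in charcoal-stripped serum medium, 16hr at 37C, then beta-lactamase activity measured by LiveBLAzer FRET fluorescence after 2 hours at room temperature.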

[7] = biological target: Progesterone receptor (Homo sapiens) (UniProt P06401); experiment: qHTS assay to identify small molecule antagonists of the progesterone receptor (PR) signaling pathway (AID 1346795; active = well fitted inhibition curve with a large enough effect in the signal ratio in the repeat runs, not every such curve was filed as active; the % refers to the signal ratio)
Outline: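 Antagonist mode with agonist R5020 at 1 nM final and 16 hr incubation at 37C. Reporter was beta-lactamase driven by UAS in HEK293T (PR-UAS-bla), 2% charcoal-stripped serum; signal from LiveBLAzer FRET substrate, 2 hr at room temperature.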

[8] = qHTS assay to identify small molecule antagonists of the progesterone receptor (PR) signaling pathway - cell viability counter screen (AID 1346798); also: series mostly up to about 92 µM; nearly all actives have a fitted effect of over 50% in size
Outline: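 Cytotoxicity read as CellTiter-Glo luminescence (30 min, room temperature) in the same wells as the beta-lactamase readout. HEK293T PR-UAS-bla cells in charcoal-stripped 2% FBS received compound and R5020, then 16 h at 37C, 5% CO2.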

[9] = qHTS assay to identify small molecule agonists of the progesterone receptor (PR) signaling pathway - cell viability counter screen (AID 1346799; calls by dose curve; also: nearly all actives have a fitted effect of over 45% in size)
Outline: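 Cytotoxicity measured by CellTiter-Glo luminescence (30 min, RT) in the same wells as the PR beta-lactamase agonist read. Those HEK293T cells had 16 h compound treatment at 37 C in 2% charcoal-stripped FBS medium.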

[10] = qHTS assay to identify small molecule antagonists of the TGF-beta/Smad signaling pathway - cell viability counter screen (AID 1346824); also: nearly all actives have a fitted effect of over 50% in size
Outline: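 SBE-bla HEK 293T cells, incubated overnight, then compound plus 0.25 ng/mL TGF-beta1 (stock added) for 5 hr at 37 C. Viability was read in the same wells by CellTiter-Glo luminescence after 30 min at room temperature.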

[11] = qHTS assay to identify small molecule agonists of the TGF-beta/Smad signaling pathway - cell viability counter screen (AID 1346829); also: top concentration of the series differs between compounds; nearly all actives have a fitted effect of over 45% in size
Outline: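 Luminescence from CellTiter-Glo, read after a 30 min room-temperature incubation, gives cell viability of SBE-bla HEK 293T cells treated 5 hr with compounds at 37 C.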

[12] = qHTS assay to identify small molecule agonists of the TGF-beta/Smad signaling pathway (AID 1346859; active = well fitted activation curve with a large enough effect in the signal ratio in the repeat runs, not every such curve was filed as active; the % refers to the signal ratio; also: series mostly up to about 77 µM)
Outline: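 Fluorescence (ex 405 nm; em 460 and 530 nm) was read 2 h after LiveBLAzer FRET substrate at RT. The preceding compound treatment of overnight-plated SBE-bla HEK293T cells lasted 5 h at 37 C.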

[13] = biological target: Thyrotropin-releasing hormone receptor (Homo sapiens) (UniProt P34981); experiment: qHTS assay to identify small molecule antagonists of the thyrotropin-releasing hormone receptor (TRHR) signaling pathway (AID 1346877; active = well fitted inhibition curve with a large enough effect in the repeat runs, not every such curve was filed as active; also: series mostly up to about 51 µM)
Outline: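 Antagonism is measured as suppression of the calcium response to 1 nM TRH in TRHR-HEK293 cells that have been dye-loaded for 2 h at 37 °C after overnight plating. Each compound is tested at 15 concentrations in triplicate.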

[14] = biological target: Thyrotropin-releasing hormone receptor (Homo sapiens) (UniProt P34981); experiment: qHTS assay to identify small molecule agonists of the thyrotropin-releasing hormone receptor (TRHR) signaling pathway (AID 1346891; calls by dose curve; also: series mostly up to about 58 µM)
Outline: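 Agonist-mode intracellular calcium readout: kinetic fluorescence over 3 min at 1 s intervals after compound addition to TRHR-HEK293 cells (18 h seeded, 2 h dye-loaded at 37 C). Fifteen concentrations, triplicates.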

[15] = Human pregnane X receptor (PXR) small molecule agonists, qHTS cell viability counter screen (AID 1346977); also: nearly all actives have a fitted effect of over 50% in size
Outline: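 Same-well viability read: CellTiter-Fluor added after 23 hr compound exposure, fluorescence measured 1 hr later. Cells were PXR-Luc HepG2 seeded at 2,000/well in 5% charcoal-stripped FBS medium, rested 5 hr before dosing at 37 C.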

[16] = biological target: Estrogen receptor (Homo sapiens) (UniProt P03372); experiment: qHTS assay to identify small molecule agonists of the estrogen receptor alpha (ER-alpha) signaling pathway in the presence of an antagonist (AID 1259383; calls by dose curve; also: top concentration of the series differs between compounds; nearly all actives have a fitted effect of over 15% in size)
Outline: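 Agonist-mode confirmation in the presence of the ER antagonist ICI-182,780 at 10.0nM final. Breast-derived VM7Luc4E2 reporter cells were exposed to compounds for 22hr, and ERE-driven luciferase was quantified by luminescence.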

[17] = qHTS assay to identify small molecule agonists of the estrogen receptor beta (ER-beta) signaling pathway - cell viability counter screen (AID 1259380); also: nearly all actives have a fitted effect of over 30% in size
Outline: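 Cytotoxicity is measured in parallel with the reporter screen: after 16 hr compound exposure at 37C and a 2 hr LiveBLAzer step, CellTiter-Glo is added to the same ER-beta-UAS-bla HEK293T wells and luminescence read after 30 min.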
% is scaled to controls: 0 for no effect and ±100 for the full control effect.

Thyrotropin-releasing hormone receptor (Homo sapiens), sequence (P34981 whole entry, looked up): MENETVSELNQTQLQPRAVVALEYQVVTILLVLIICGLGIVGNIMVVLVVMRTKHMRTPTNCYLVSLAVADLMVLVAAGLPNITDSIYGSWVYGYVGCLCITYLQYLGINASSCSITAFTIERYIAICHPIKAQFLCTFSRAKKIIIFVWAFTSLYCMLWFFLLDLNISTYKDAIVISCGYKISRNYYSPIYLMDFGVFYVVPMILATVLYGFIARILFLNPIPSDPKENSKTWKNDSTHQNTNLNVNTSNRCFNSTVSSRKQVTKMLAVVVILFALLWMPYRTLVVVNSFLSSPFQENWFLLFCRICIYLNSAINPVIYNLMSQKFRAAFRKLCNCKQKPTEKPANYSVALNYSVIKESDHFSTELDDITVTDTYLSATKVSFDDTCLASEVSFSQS
Progesterone receptor (Homo sapiens), sequence (P06401 whole entry, looked up): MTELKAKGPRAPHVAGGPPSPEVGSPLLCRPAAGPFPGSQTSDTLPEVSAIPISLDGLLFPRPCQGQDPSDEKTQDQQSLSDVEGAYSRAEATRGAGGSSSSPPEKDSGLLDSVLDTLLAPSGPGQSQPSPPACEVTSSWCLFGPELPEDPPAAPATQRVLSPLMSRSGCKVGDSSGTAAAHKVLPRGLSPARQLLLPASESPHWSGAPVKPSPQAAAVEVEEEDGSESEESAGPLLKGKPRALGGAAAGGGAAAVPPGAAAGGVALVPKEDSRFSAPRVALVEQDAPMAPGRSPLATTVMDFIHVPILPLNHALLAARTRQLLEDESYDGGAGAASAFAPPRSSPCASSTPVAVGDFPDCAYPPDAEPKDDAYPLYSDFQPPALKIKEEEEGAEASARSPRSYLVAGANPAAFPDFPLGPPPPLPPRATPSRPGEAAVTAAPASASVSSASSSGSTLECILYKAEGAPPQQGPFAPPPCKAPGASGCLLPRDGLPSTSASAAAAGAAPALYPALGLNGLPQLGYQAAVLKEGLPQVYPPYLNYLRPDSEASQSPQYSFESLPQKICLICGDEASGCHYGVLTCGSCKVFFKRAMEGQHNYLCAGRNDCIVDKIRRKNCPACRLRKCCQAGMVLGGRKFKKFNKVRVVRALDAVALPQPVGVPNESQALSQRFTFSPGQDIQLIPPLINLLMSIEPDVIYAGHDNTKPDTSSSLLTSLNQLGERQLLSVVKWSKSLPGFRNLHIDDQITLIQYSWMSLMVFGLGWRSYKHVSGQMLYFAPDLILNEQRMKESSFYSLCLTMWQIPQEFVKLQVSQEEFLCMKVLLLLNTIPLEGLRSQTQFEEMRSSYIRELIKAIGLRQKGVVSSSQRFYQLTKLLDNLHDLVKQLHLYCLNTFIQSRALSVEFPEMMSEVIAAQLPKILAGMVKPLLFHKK
Thyrotropin receptor (Homo sapiens), sequence (P16473 whole entry, looked up): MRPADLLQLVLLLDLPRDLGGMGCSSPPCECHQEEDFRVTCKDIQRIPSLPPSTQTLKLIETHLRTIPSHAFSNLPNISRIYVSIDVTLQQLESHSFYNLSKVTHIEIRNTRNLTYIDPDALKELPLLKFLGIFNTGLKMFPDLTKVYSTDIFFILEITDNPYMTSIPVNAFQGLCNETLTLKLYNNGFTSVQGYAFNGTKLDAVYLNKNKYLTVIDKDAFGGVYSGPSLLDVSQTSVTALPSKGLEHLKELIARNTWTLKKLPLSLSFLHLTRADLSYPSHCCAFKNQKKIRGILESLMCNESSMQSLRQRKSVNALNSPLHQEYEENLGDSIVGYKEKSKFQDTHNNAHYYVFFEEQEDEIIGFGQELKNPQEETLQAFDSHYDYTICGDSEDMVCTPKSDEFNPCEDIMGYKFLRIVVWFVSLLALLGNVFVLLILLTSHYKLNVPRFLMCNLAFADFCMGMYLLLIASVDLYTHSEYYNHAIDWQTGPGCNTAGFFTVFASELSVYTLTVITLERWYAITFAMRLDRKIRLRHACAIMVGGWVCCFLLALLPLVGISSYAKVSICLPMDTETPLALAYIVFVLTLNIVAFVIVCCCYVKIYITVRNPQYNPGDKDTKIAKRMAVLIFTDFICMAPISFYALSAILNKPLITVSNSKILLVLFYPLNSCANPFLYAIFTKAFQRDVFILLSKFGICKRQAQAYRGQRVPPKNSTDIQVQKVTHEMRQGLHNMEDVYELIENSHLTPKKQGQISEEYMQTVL
Estrogen receptor (Homo sapiens), sequence (P03372 whole entry, looked up): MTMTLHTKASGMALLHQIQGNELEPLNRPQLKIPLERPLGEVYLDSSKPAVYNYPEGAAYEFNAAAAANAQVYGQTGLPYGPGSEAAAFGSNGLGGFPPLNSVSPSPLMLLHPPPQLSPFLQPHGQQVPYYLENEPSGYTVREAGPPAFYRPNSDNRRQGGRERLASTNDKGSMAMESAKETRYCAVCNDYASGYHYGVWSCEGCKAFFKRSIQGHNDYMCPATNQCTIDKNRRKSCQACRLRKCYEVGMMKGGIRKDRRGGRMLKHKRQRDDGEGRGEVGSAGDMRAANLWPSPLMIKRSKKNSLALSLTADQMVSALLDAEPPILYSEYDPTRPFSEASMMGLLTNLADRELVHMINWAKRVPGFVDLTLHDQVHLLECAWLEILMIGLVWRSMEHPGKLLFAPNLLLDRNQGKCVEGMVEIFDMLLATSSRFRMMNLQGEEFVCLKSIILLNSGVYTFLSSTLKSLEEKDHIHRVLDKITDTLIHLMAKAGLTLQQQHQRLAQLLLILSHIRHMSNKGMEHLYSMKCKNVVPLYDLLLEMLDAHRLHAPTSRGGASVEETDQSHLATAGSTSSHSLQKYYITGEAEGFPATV

CCCCCCCCCCCCN=C(N)N
inactive: activity change, negative = cytotoxicity [1] -9.57% [at 3.27 µM] | activity change, negative = cytotoxicity [2] -18.7% [at 3.27 µM] | cAMP activity change [3] 1.76% [at 3.27 µM] | activity change, negative = inhibition [4] 0.876% [at 3.27 µM] | activity change, negative = cytotoxicity [5] -1.52% [at 3.27 µM] | activation [6] 2.06% [at 3.27 µM] | activity change, negative = inhibition [7] 1.76% [at 3.27 µM] | activity change, negative = cytotoxicity [8] 1.32% [at 3.27 µM] | activity change, negative = cytotoxicity [9] 0.561% [at 3.27 µM] | viability change, negative = cytotoxic [10] -21.8% [at 2.72 µM] | activity change, negative = cytotoxicity [11] -9.54% [at 2.72 µM] | activation [12] 1.13% [at 2.72 µM] | activity, negative = inhibition [13] 1.26% [at 1.81 µM] | activation [14] 0.32% [at 2.04 µM] | activity change, negative = cytotoxicity [15] 1.51% [at 3.27 µM]

CCC(C)(C)O
inactive: Potency [1] | Potency [2] | Potency [16] | outcome [3] | Potency [5] | Potency [6] | Potency [7] | Potency [8] | Potency [9] | Potency [10] | outcome [12] | Potency [13] | outcome [14] | Potency [15]

CCCCCl
inactive: Potency [1] | Potency [17] | Potency [2] | outcome [3] | Potency [4] | Potency [5] | Potency [6] | Potency [9] | Potency [11] | outcome [12] | Potency [13] | outcome [14] | Potency [15]

C[N+]1(CCF)[C@@H]2CC[C@H]1CC(OC(=O)C(O)(c1ccccc1)c1ccccc1)C2 (stereo partly specified)
inactive: Potency [1] | Potency [17] | Potency [2] | outcome [3] | Potency [4] | Potency [5] | Potency [6] | Potency [7] | Potency [10] | Potency [11] | outcome [12] | Potency [13] | outcome [14] | Potency [15]
